Results: PubChem BioAssay AID449728 (The Scripps Research Institute Molecular Screening Center, 2010)
Screen size: about 330,000 compounds; about 900 (0.27%) were called active. Many of the other results were omitted from the sample, so actives are more common in it than they were. Values without a mark were called inactive.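 Rule for the calls: active = inhibition above the campaign's mean inhibition across all tested compounds plus 3 SD (cut at about 9.9% in these data); inactive = the rest.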

Experiment: bacterial viability reduction in E. coli – absorbance, OD600, counter-screen for AddAB inhibitor project, primary screen (AID 449728);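 note: uninfected addAB+ strain grown without phage in ampicillin broth; 0% = DMSO wells and 100% = ciprofloxacin 0.95 µg/ml wells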
Conditions: E. coli V3065 growth, 18 h, at 11.9 µM, stronger effect = higher value

| Compound | inhibition |
| --- | --- |
| COc1cccc(OC)c1C(=O)NC(=S)NCc1ccco1 | 1.37% |
| CCc1ccccc1NC(=O)CN(c1ccc(OC)cc1OC)S(=O)(=O)c1ccccc1[N+](=O)[O-] | -0.37% |
| CC12C(=O)N(n3cnnc3)C(=O)C1C1C=CC2C1 (stereo not drawn) | 1.48% |
| CCn1cc(C(=O)NCCO)c(=O)c2cc(F)c(N3CCN(C)CC3)cc21 | 97.8% (active) |
| O=C1c2ccccc2C(=O)N1CCC(O)C[N+](=O)[O-] (stereo not drawn) | 3.02% |
| CN1CCN(C(=O)c2cnn(-c3ccccc3)c2NC(=O)c2ccc([N+](=O)[O-])cc2)CC1 | -0.94% |
| CCCCOc1ccc(CSC(=N)N)cc1[N+](=O)[O-] | 10.1% (active) |
| Oc1c(Br)cccc1/C=N/Nc1c(F)c(F)c(F)c(F)c1F | 0.5% |
| O=C(Oc1ccc([N+](=O)[O-])cc1)c1ccc2ccccc2n1 | 0.89% |
| CCCc1nc(SCC(=O)N2CCCC2)c2c(=O)n(C)c(=O)n(C)c2n1 | 0.51% |
| CCn1cc(C(=O)NCCC(=O)NCCO)c(=O)c2cc3c(cc21)OCO3 | 1.2% |
| CCCCNC(=O)c1cn(CC)c2cc(N3CCN(C(=O)c4ccco4)CC3)c(F)cc2c1=O | 5.88% |
| Cc1ccc(C23CC4CC(CC(C(=O)NCC(=O)O)(C4)C2)C3)cc1 | 1% |
| Cc1cc(=O)oc2cc(OCC(=O)N3CCN(c4ccc(F)cc4)CC3)c(Cl)cc12 | 1.94% |
| CSC(=S)N/N=C/c1c[nH]c2ccccc12 | 12.8% (active) |
| COc1ccc(CSc2nnnn2-c2ccc(O)cc2)cc1F | -0.34% |
| COc1ccc(C)cc1NC(=O)c1[nH]c(C)c(C(C)=O)c1C | -0.41% |
| O=C1CCC(=O)N(O)CCCCCNC(=O)CCC(=O)N(O)CCCCCNC(=O)CCC(=O)N(O)CCCCCN1 | 29.4% (active) |
| Nc1nonc1-n1nnc(C(=O)N/N=C/c2ccccc2O)c1CN1CCCC1 | -0.26% |
| O=C(NCc1ccncc1)C(=O)NCc1ccco1 | -0.95% |
| O=C(COC(=O)c1c(Cl)cccc1Cl)Nc1cccc(S(=O)(=O)NC2=NCCCCC2)c1 | -2.98% |
| CC[C@H]1OC(=O)[C@H](C)[C@@H](O[C@H]2C[C@@](C)(OC)[C@@H](O)[C@H](C)O2)[C@H](C)[C@@H](O[C@@H]2O[C@H](C)C[C@H](N(C)C)[C@H]2O)[C@](C)(O)C[C@@H](C)[C@@H]2N[C@@H](COCCOC)O[C@H]([C@H]2C)[C@]1(C)O | 39.7% (active) |
| O=C(CCCN1C(=O)CCC1=O)Nc1ccc(Cl)c(C(F)(F)F)c1 | -1.92% |
